Data on 43 sequences can be found in the supplement of paper PMC3545927.

The other results are listed elsewhere or left out. How many sequences the whole screen found active is unknown.

The test deals with furin, P09958. Put plainly: furin cleavage Z-score vs untreated control; higher = more cleavage, active = 3.5 or more, inactive = 1 or less, 8 variable residues between constant flanks. The method in brief: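 Purified furin cleaved 8-mer peptides that were fused to a cDNA oligonucleotide and held on magnetic beads by their N-terminus. Each 0.01 ml reaction used a 1:10 enzyme:substrate ratio in 50 mM HEPES pH 7.5 with CaCl2 and NaCl and ran 7.5, 15 or 30 min. Released DNA was adapter-tagged by PCR and sequenced, and read counts gave abundance. The cleavage Z-score came from log counts against furin-free reactions, lowess-adjusted and scaled by median absolute deviation.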
Chain of furin, P09958 (P09958 whole entry, the tested form may be a part): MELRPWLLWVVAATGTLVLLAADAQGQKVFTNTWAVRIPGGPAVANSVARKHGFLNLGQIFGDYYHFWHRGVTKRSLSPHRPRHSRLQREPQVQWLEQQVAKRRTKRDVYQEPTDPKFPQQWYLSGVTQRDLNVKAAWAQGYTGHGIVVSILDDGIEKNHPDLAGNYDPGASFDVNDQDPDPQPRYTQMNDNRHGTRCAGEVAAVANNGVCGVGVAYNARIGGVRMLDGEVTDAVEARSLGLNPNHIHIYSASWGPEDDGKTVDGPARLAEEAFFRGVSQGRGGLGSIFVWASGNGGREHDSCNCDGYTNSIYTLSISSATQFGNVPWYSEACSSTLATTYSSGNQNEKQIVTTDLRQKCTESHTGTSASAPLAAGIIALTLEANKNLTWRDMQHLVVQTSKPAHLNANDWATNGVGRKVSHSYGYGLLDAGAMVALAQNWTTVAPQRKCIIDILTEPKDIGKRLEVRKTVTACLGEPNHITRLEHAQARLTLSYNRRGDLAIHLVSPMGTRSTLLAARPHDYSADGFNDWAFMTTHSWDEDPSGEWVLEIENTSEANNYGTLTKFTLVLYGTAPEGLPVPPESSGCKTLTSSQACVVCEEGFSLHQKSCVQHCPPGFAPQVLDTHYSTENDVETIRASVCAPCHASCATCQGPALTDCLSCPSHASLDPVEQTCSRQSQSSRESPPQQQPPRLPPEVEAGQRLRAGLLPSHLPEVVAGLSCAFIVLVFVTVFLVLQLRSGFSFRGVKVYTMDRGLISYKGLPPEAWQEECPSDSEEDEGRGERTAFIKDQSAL

B1: HC2135 (peptide)
chain: CAEHVVCCSMAGNASASA
Take B1: the “furin cleavage Z-score” value is 0.471 (inactive) (7.5 min), -0.688 (inactive) (15 min) and 1.47 (30 min).

B2: HC2098 (peptide)
chain: CAVVCCSMSTAGNASASA
On to B2, for which the “furin cleavage Z-score” value reads like this: (7.5 min) 0.887 (inactive); (15 min) -0.156 (inactive); (30 min) 0.445 (inactive).

B3: FS-737 (peptide)
chain: CAYGCRRRRDAGNASASA
As to B3, the “furin cleavage Z-score” value is 9.65 (active) (7.5 min), 10.6 (active) (15 min) and 8.47 (active) (30 min).

B4: FS-346 (peptide)
chain: CALAFRRRRDAGNASASA
As for B4, the “furin cleavage Z-score” value is 7.62 (active) (7.5 min), 8.27 (active) (15 min) and 6.14 (active) (30 min).

B5: FS-101 (peptide)
chain: CATTDRRRRDAGNASASA
Consider B5, for which the “furin cleavage Z-score” value is, setting by setting: (7.5 min) 9.9 (active); (15 min) 8.9 (active); (30 min) 5.67 (active).

B6: FS-657 (peptide)
chain: CAGRPRSRKIAGNASASA
Take B6: the “furin cleavage Z-score” value by setting is: (7.5 min) -0.514 (inactive); (15 min) -1.38 (inactive); (30 min) 0.291 (inactive).

B7: HC640 (peptide)
chain: CAWAHNGLRDAGNASASA
Consider B7, for which the “furin cleavage Z-score” value is, setting by setting: (7.5 min) 0.594 (inactive); (15 min) 0.97 (inactive); (30 min) -0.0784 (inactive).

B8: FS-432 (peptide)
chain: CAGRPRRRRDAGNASASA
As for B8, the “furin cleavage Z-score” value was 11.8 (active) (7.5 min), 13.5 (active) (15 min) and 9.18 (active) (30 min).

B9: HC2420 (peptide)
chain: CAEVPCHRPCAGNASASA
Regarding B9, the “furin cleavage Z-score” value by setting is: (7.5 min) 0.0318 (inactive); (15 min) 0.651 (inactive); (30 min) 0.47 (inactive).

B10: HC1577 (peptide)
chain: CAIMFAPTLWAGNASASA
In the case of B10, the “furin cleavage Z-score” value was -1.61 (inactive) (7.5 min), -2.05 (inactive) (15 min) and 0.617 (inactive) (30 min).

B11: HC764 (peptide)
chain: CASPVFTDNSAGNASASA
As for B11, the “furin cleavage Z-score” value by setting is: (7.5 min) -0.427 (inactive); (15 min) 0.197 (inactive); (30 min) -1.76 (inactive).

B12: HC320 (peptide)
chain: CAAWDMMMNWAGNASASA
Consider B12, for which the “furin cleavage Z-score” value runs as follows: (7.5 min) 1.05; (15 min) 0.73 (inactive); (30 min) -0.468 (inactive).

B13: HC1679 (peptide)
chain: CAPEECSQHLAGNASASA
On to B13, for which the “furin cleavage Z-score” value runs as follows: (7.5 min) 1.99; (15 min) 1.43; (30 min) 0.965 (inactive).

B14: HC846 (peptide)
chain: CAGEIPFYGKAGNASASA
On to B14, for which the “furin cleavage Z-score” value (7.5 min) was 1.57, the “furin cleavage Z-score” value (15 min) was -1.54 (inactive) and the “furin cleavage Z-score” value (30 min) is -0.341 (inactive).

B15: HC1274 (peptide)
chain: CAIEANLLWRAGNASASA
As to B15, the “furin cleavage Z-score” value was 0.45 (inactive) (7.5 min), 0.419 (inactive) (15 min) and 0.862 (inactive) (30 min).

B16: FS-1078 (peptide)
chain: CASASRGPRSAGNASASA
Take B16: the “furin cleavage Z-score” value (7.5 min) is 4.05 (active), the “furin cleavage Z-score” value (15 min) was 4.67 (active) and the “furin cleavage Z-score” value (30 min) is 4.87 (active).

B17: FS-1176 (peptide)
chain: CAVGKRQPRSAGNASASA
As for B17, the “furin cleavage Z-score” value is, setting by setting: (7.5 min) 10.8 (active); (15 min) 10.9 (active); (30 min) 8.62 (active).

B18: FS-745 (peptide)
chain: CAAKARGPRSAGNASASA
With B18, the “furin cleavage Z-score” value is, setting by setting: (7.5 min) 11 (active); (15 min) 9.83 (active); (30 min) 7.42 (active).

B19: FS-705 (peptide)
chain: CAREYRGQRSAGNASASA
Consider B19, for which the “furin cleavage Z-score” value is -0.292 (inactive) (7.5 min), 2.01 (15 min) and 0.594 (inactive) (30 min).

B20: FS-1058 (peptide)
chain: CARAERGPRSAGNASASA
B20: the “furin cleavage Z-score” value runs as follows: (7.5 min) 3.99 (active); (15 min) 4.52 (active); (30 min) 4.09 (active).

B21: HC835 (peptide)
chain: CAATPPGSVTAGNASASA
Turning to B21, the “furin cleavage Z-score” value by setting is: (7.5 min) -1.05 (inactive); (15 min) -0.0418 (inactive); (30 min) -0.602 (inactive).

B22: HC1075 (peptide)
chain: CAFVGAGLAGAGNASASA
Consider B22, for which the “furin cleavage Z-score” value was -0.934 (inactive) (7.5 min), -0.739 (inactive) (15 min) and -0.847 (inactive) (30 min).

B23: HC2047 (peptide)
chain: CAVVCCSFSYAGNASASA
With B23, the “furin cleavage Z-score” value reads like this: (7.5 min) 0.639 (inactive); (15 min) -0.617 (inactive); (30 min) -0.397 (inactive).

B24: HC605 (peptide)
chain: CATKLLLAVFAGNASASA
Regarding B24, the “furin cleavage Z-score” value (7.5 min) amounted to 1.92, the “furin cleavage Z-score” value (15 min) was determined as 3.24 and the “furin cleavage Z-score” value (30 min) was 0.635 (inactive).

B25: HC2566 (peptide)
chain: CASTPCSAHMAGNASASA
For the sequence B25, the “furin cleavage Z-score” value (7.5 min) is -0.903 (inactive), the “furin cleavage Z-score” value (15 min) was 0.0563 (inactive) and the “furin cleavage Z-score” value (30 min) was determined as 1.83.

B26: HC281 (peptide)
chain: CAAMTPTVATAGNASASA
Regarding B26, the “furin cleavage Z-score” value reads like this: (7.5 min) 0.668 (inactive); (15 min) 1.6; (30 min) -0.149 (inactive).

B27: FS-763 (peptide)
chain: CAERHRQTRSAGNASASA
With B27, the “furin cleavage Z-score” value is 6.53 (active) (7.5 min), 6.61 (active) (15 min) and 4.64 (active) (30 min).

B28: FS-1574 (peptide)
chain: CATHSIKKRSAGNASASA
In the case of B28, the “furin cleavage Z-score” value is 8.84 (active) (7.5 min), 7.91 (active) (15 min) and 7.4 (active) (30 min).

B29: FS-852 (peptide)
chain: CAQTSRSNRFAGNASASA
For the sequence B29, the “furin cleavage Z-score” value reads like this: (7.5 min) 0.217 (inactive); (15 min) -0.984 (inactive); (30 min) 0.464 (inactive).

B30: FS-184 (peptide)
chain: CAQTSRNTRSAGNASASA
Turning to B30, the “furin cleavage Z-score” value by setting is: (7.5 min) 9.04 (active); (15 min) 11.5 (active); (30 min) 9.02 (active).

B31: FS-867 (peptide)
chain: CASASHKKRSAGNASASA
With B31, the “furin cleavage Z-score” value is 3 (7.5 min), 2.31 (15 min) and 3.6 (active) (30 min).

B32: HC1997 (peptide)
chain: CASVCCSMSYAGNASASA
B32: the “furin cleavage Z-score” value is, setting by setting: (7.5 min) -0.28 (inactive); (15 min) -0.316 (inactive); (30 min) -0.657 (inactive).

B33: HC2423 (peptide)
chain: CAAREVPCHRAGNASASA
Turning to B33, the “furin cleavage Z-score” value was 0.147 (inactive) (7.5 min), 1.34 (15 min) and 1.67 (30 min).

B34: HC363 (peptide)
chain: CAPGAKQNVQAGNASASA
For the sequence B34, the “furin cleavage Z-score” value (7.5 min) is -0.22 (inactive), the “furin cleavage Z-score” value (15 min) is -0.957 (inactive) and the “furin cleavage Z-score” value (30 min) is -0.643 (inactive).

B35: HC569 (peptide)
chain: CASCGGVVLVAGNASASA
B35: the “furin cleavage Z-score” value (7.5 min) was -1.44 (inactive), the “furin cleavage Z-score” value (15 min) is -0.138 (inactive) and the “furin cleavage Z-score” value (30 min) was -1.42 (inactive).

B36: FS-1475 (peptide)
chain: CAQLLRRRRAAGNASASA
Take B36: the “furin cleavage Z-score” value (7.5 min) is 5.21 (active), the “furin cleavage Z-score” value (15 min) was 3.72 (active) and the “furin cleavage Z-score” value (30 min) is 3.69 (active).

B37: FS-582 (peptide)
chain: CACLSRRRRAAGNASASA
As for B37, the “furin cleavage Z-score” value reads like this: (7.5 min) 9.75 (active); (15 min) 10.1 (active); (30 min) 8.23 (active).

B38: FS-1613 (peptide)
chain: CASLLRERRAAGNASASA
In the case of B38, the “furin cleavage Z-score” value runs as follows: (7.5 min) -0.33 (inactive); (15 min) 1.11; (30 min) 0.57 (inactive).

B39: FS-798 (peptide)
chain: CAHRSVRRRAAGNASASA
B39: the “furin cleavage Z-score” value by setting is: (7.5 min) 4.59 (active); (15 min) 5.95 (active); (30 min) 5.68 (active).

B40: HC1138 (peptide)
chain: CAQLLRRLHQAGNASASA
Turning to B40, the “furin cleavage Z-score” value reads like this: (7.5 min) -0.809 (inactive); (15 min) 0.744 (inactive); (30 min) 0.327 (inactive).

B41: FS-326 (peptide)
chain: CAFLSRRRRAAGNASASA
For B41, the “furin cleavage Z-score” value by setting is: (7.5 min) 8.63 (active); (15 min) 7.91 (active); (30 min) 6.71 (active).

B42: HC2214 (peptide)
chain: CAEVVTSKWVAGNASASA
B42: the “furin cleavage Z-score” value (7.5 min) is -0.244 (inactive), the “furin cleavage Z-score” value (15 min) was -0.0853 (inactive) and the “furin cleavage Z-score” value (30 min) was -0.758 (inactive).

B43: HC280 (peptide)
chain: CAWVAMTPTVAGNASASA
On to B43, for which the “furin cleavage Z-score” value was -0.409 (inactive) (7.5 min), 1.35 (15 min) and 0.148 (inactive) (30 min).
